# In PubChem BioAssay:
# “And” between values parts separate entries of the source, which are not always exact repeats. Equal values may be shown once. Where a structure was tested more than once in an assay, its records may differ in their call. The source made the active and inactive calls. Unless noted, how the calls were made is not given here.
# Assays:
# [1] = circadian clock period modulators, cell-based, LOPAC library, luminescence reporter (AID 2774); conditions: circadian reporter cells, at 7 µM, actives lie on both sides;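 further: values are relative to mean of DMSO wells on each plate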
# [2] = test system: Hepatitis C virus NS3 helicase; test: HCV NS3 helicase inhibitors, primary screen, biochemical, fluorescence polarization, LOPAC1280 library (AID 687035; in the data active means inhibition above about 37%); conditions: Purified HCV NS3 helicase, Cy5-dT15 ssDNA binding fluorescence polarization; stronger effect = higher value; concentration not given here
# [3] = Cy5 fluorescence quenching or enhancement artefacts, artefact control for HCV NS3 helicase inhibitor project, biochemical, LOPAC1280 (AID 687037); conditions: Cy5-DNA-NS3h complex fluorescence interference counterscreen
# [4] = test system: Aerobactin synthetase IucA (Klebsiella pneumoniae); test: IucA aerobactin synthetase inhibitors, biochemical, Tocris library, absorbance (AID 1345561); conditions: purified IucA enzyme assay, absorbance (OD) read-out; stronger effect = lower value;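 tested at 8 µM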;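 further: 100% = enzyme without compound and 0% = no enzyme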
# [5] = sensitizers of A549 cells to miR-34 induction, primary screen, imaging, A549 dox-inducible miR-34, nuclei and caspase counts (AID 1347080;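 active means compounds whose cell count with miR-34 switched on is under 0.7 times the count with it off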); conditions: A549 miR-34 inducible, Hoechst nuclei count, 48 h
# [6] = phospholipid biosynthesis inhibitors in animal cells, primary screen, cell-based, LOPAC library, screen 4 (AID 1347384); conditions: phospholipid biosynthesis inhibition screen, at 10 µM
# [7] = viability rescue of complex I mutant cybrids, primary screen, cell-based, galactose medium, ATP luminescence (AID 1645843;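 active means z-score of at least 1.8 in each of two replicates, scored against plate mean and spread of sample wells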;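 further: positive z means more ATP and so rescue of galactose-driven cybrid death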); conditions: complex I mutant cybrid cells, 72 h, stronger effect = higher value
# [8] = hESC survival regulators, cell-based (AID 493140); conditions: human embryonic stem cell survival screen; stronger effect = higher value;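 further: cells exposed to compounds for four days before counting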
# [9] = inhibitors of Cryptococcus chitosan production, flow cytometry, Cibacron Brilliant Red staining (AID 1347148); conditions: Cryptococcus neoformans chitosan, stronger effect = lower value; at 10 µM unless noted;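 further: compound exposure lasted three days at 37 degrees C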
# [10] = survival rescue of mitochondrial mutant cells in low glucose, primary screen, MELAS cybrids, Rieske KO mouse fibroblasts, CellTiter-Glo (AID 1508586;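 active means mean z-score across replicates of 1.96 or higher in either the MELAS or the Rieske mutant cell line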;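 further: z relative to plate mean and SD of compound and empty wells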)
# [11] = liver-stage malaria parasite growth inhibition, primary screen, cell-based, HepG2, luciferase luminescence, HepG2 viability (AID 624349; in the data active means parasite load remaining mostly below about 12%, no sharp cut-off; inactive means mostly above about 10%;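 further: 100% = mean of DMSO negative control wells on the same plate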); conditions: P. berghei liver stage in HepG2, luciferase luminescence, concentration not given here; parasite load remaining: stronger effect = lower value; viability: measured here: HepG2 viability without parasites
# [12] = modifiers of HSF1 nuclear foci, imaging, Selleck Cancer Library (AID 1347162; in the data active means plate-normalised HSF1 focus index below about 0.46); conditions: human cells, at 10 µM; SSMD: measured here: HSF1 foci SSMD mean; cell count: measured here: cell number; plate-normalised HSF1 focus index: stronger effect = lower value
# [13] = stronger effect = lower value, cell number ratio, induced over uninduced
# [14] = measured here: relative caspase fold change +Dox/-Dox
# [15] = measured here: total cells with miR-34 induction, stronger effect = lower value
# [16] = measured here: total cells without miR-34 induction
# [17] = MELAS cybrid survival, CellTiter-Glo 48 h, stronger effect = higher value
# [18] = Rieske KO mouse fibroblast survival, CellTiter-Glo 72 h
Compound,period change [1],inhibition [2],fluorescence ratio (interference) [3],remaining activity [4],"fold change [5, 13]","fold change [5, 14]","cell count [5, 15]","cell count [5, 16]",outcome [6],z-score [7],survival [8],fold fluorescence [9],"z-score [10, 17]","z-score [10, 18]",parasite load remaining [11],viability [11],SSMD [12],cell count [12],plate-normalised HSF1 focus index [12]
CCSC(=N)N,0.115 h (inactive),-2% (inactive),1 (inactive),116% (inactive),1.03 (inactive) and 0.939 (inactive) and 0.949 (inactive),0.74 and 0.98 and 1.59,10300 and 5940 and 9910,10000 and 6330 and 10400,inactive,0.125 (inactive) and 0.13 (inactive),,,,,,,,,
Cc1ccc(-c2nn(C(C)(C)C)c3ncnc(N)c23)cc1,,,,109% (inactive),1.15 (inactive) and 0.969 (inactive) and 1.02 (inactive),0.8 and 0.845 and 0.764,850 and 2400 and 3230,738 and 2480 and 3170,,0.19 (inactive),82.2 (inactive),12.9 [at 177.7 µM] (inactive),0.565 (inactive),-0.238,,,,,
O=C1CCc2c(ccc3ccccc23)O1,,,,100% (inactive),0.939 (inactive) and 0.91 (inactive),0.854 and 0.797,5380 and 8760,5730 and 9620,,-0.32 (inactive),,3.79 [at 252.2 µM] (inactive),,,,,,,
COc1ccc(Br)cc1S(=O)(=O)NC(=O)/C=C/c1ccccc1Cc1ccc2ccccc2c1,,,,102% (inactive),1.05 (inactive) and 0.853 (inactive),1.89 and 2.15,9590 and 8680,9110 and 10200,inactive,0.395 (inactive) and 0.085 (inactive),,,,,,,,,
Clc1cccc(Nc2nnc(-c3ccccc3)c3ccccc23)c1,,,,100% (inactive),0.991 (inactive) and 0.925 (inactive),0.939 and 0.863,1790 and 6180,1810 and 6680,,-1.22 (inactive),,8.57 [at 150.7 µM] (inactive),,,,,,,
CCCCCCCC/C=C\CCCCCCCC(=O)NCCc1ccc(O)c(O)c1,0.16 h (inactive),-3% (inactive),1 (inactive),113% (inactive),0.822 (inactive) and 1.01 (inactive) and 1 (inactive),1.55 and 1.58 and 0.782,4510 and 5800 and 5520,5490 and 5740 and 5510,inactive,-1.38 (inactive) and -0.82 (inactive),98 (inactive),,,,,,,,
COC(=O)C1=C(C)NC(C)=C([N+](=O)[O-])C1c1ccccc1C(F)(F)F (stereo not given),0.05 h (inactive),-5% (inactive),0.9 (inactive),124% (inactive),1.01 (inactive) and 1 (inactive) and 0.845 (inactive),1.21 and 1.49 and 0.884,9160 and 5080 and 7400,9050 and 5080 and 8750,inactive,-0.7 (inactive) and -0.625 (inactive),,,,,,,,,
Oc1cc2c(cc1O)C(c1ccccc1)CNCC2 (stereo not given),0.125 h (inactive),-3% (inactive),1 (inactive),113% (inactive),0.993 (inactive) and 0.954 (inactive),1.37 and 0.889,10500 and 10200,10600,inactive,0.58 (inactive) and 0.48 (inactive),,,,,,,,,
CC1CCN(CC[C@H]2CCCN2S(=O)(=O)c2cccc(O)c2)CC1,0.055 h (inactive),-3% (inactive),1 (inactive),106% (inactive),0.975 (inactive) and 0.908 (inactive),1.72 and 0.97,9460 and 8490,9700 and 9350,inactive,-0.155 (inactive) and -0.32 (inactive),,,,,,,,,
N.N.O=C(O)C1(C(=O)O)CCC1.[Pt],,,,100% (inactive),0.91 (inactive) and 1.06 (inactive),1.49 and 3.05,7500 and 6220,8240 and 5890,,-0.15 (inactive),,,,,105% (inactive) and 45.1% (inactive),75.3% and 97.1%,2.09,7840,1.08 (inactive)
CCCCCCCCCCCCC/C=C/[C@@H](O)[C@H](CO)NC(C)=O,,,,114% (inactive),0.919 (inactive) and 1.02 (inactive) and 0.95 (inactive),1.09 and 0.67 and 0.924,5360 and 6170 and 8250,5840 and 6040 and 8680,,-1.23 (inactive),95 (inactive),5.52 (inactive),,,,,,,
CN(C(=O)CCCOc1ccc2[nH]c(=O)ccc2c1)C1CCCCC1,-0.015 h (inactive),-1% (inactive),1 (inactive),117% (inactive),1.04 (inactive) and 0.982 (inactive) and 0.9 (inactive),2.05 and 0.725 and 1.16,8910 and 7180 and 9490,8530 and 7310 and 10500,inactive,-0.385 (inactive) and 0.22 (inactive) and -0.02 (inactive),,,0.542 (inactive),-0.471,30.5% (inactive),71.5%,,,
COc1cc(/C=C(\C#N)C(N)=O)cc(CSc2nc3ccccc3s2)c1O,,,,115% (inactive),0.859 (inactive) and 0.896 (inactive),1.08 and 1.29,4790 and 8180,5570 and 9130,,5.03 (active),114 (inactive),9.44 [at 125.8 µM] (inactive),,,,,,,
CC(C)(C)n1nc(-c2ccc(Cl)cc2)c2c(N)ncnc21,,,,92.2% (inactive),1.17 (inactive) and 0.851 (inactive) and 0.882 (inactive),0.727 and 0.97 and 0.665,797 and 2420 and 4980,682 and 2850 and 5640,,1.28 (inactive),53.1 (inactive),4.87 [at 165.7 µM] (inactive),0.749 (inactive),-0.167,,,,,
S=C(S)OC1CC2CC1C1CCCC21 (stereo not given),-0.18 h (inactive),-2% (inactive),1 (inactive),120% (inactive),0.999 (inactive) and 0.847 (inactive) and 0.975 (inactive),0.874 and 0.927 and 0.9,10600 and 4560 and 8830,10600 and 5380 and 9060,inactive,-0.025 (inactive) and -0.095 (inactive),,5.66 [at 187.6 µM] (inactive),,,,,,,
Fc1cccc(/C=N/N=C/c2cccc(F)c2)c1,,,,113% (inactive),1.08 (inactive) and 0.921 (inactive),1.02 and 0.755,11300 and 8600,10400 and 9330,inactive,0.64 (inactive) and 0.415 (inactive),,,,,,,,,
CCCCCCCCCCCCCCCC(=O)OC(CC(=O)O)C[N+](C)(C)C (stereo not given),0.01 h (inactive),-4% (inactive),1 (inactive),122% (inactive),1.09 (inactive) and 1.01 (inactive),0.674 and 0.826,6530 and 7890,5960 and 7780,inactive,-1.29 (inactive) and -1.24 (inactive),103 (inactive),,,,,,,,
COc1ccccc1N1CCN(CCN2C(=O)CC3(CCCC3)CC2=O)CC1,-0.035 h (inactive),-5% (inactive),1 (inactive),96.2% (inactive),1.01 (inactive) and 0.904 (inactive) and 0.921 (inactive),1.78 and 0.65 and 0.553,10300 and 7050 and 8240,10200 and 7800 and 8940,inactive,-0.235 (inactive) and -0.615 (inactive),,,-0.152 (inactive),-0.237,,,,,
CCN(CC)CCCCNc1ncc2cc(-c3c(Cl)cccc3Cl)c(NC(=O)NC(C)(C)C)nc2n1,,,,131% (inactive),0.841 (inactive) and 1.42 (inactive),1.06 and 1.08,938 and 569,1110 and 401,inactive,-0.7 (inactive) and -1 (inactive),,,,,,,,,
CC1CCN=C(N)S1 (stereo not given),-0.02 h (inactive),-2% (inactive),1 (inactive),103% (inactive),1.02 (inactive) and 0.923 (inactive),1.68 and 0.753,9440 and 8650,9270 and 9380,inactive,0.31 (inactive) and 1.27 (inactive),,,,,,,,,
CC(N)=NCc1cccc(CN)c1,-0.015 h (inactive),,,107% (inactive),1.05 (inactive) and 0.837 (inactive),1.01 and 0.692,6210 and 7850,5900 and 9380,,0 (inactive),,3.53 [at 282.1 µM] (inactive),,,,,,,
CN(C)c1ccc(/C=C2\C(=O)Nc3ccccc32)cc1,-0.18 h (inactive),-2% (inactive),0.9 (inactive),109% (inactive),1.15 (inactive) and 1.05 (inactive) and 0.834 (inactive),1.24 and 1.39 and 0.903,7000 and 1360 and 6590,6070 and 1300 and 7900,inactive,3.25 (active) and 0.195 (inactive),85.4 (inactive),5.59 [at 189.2 µM] (inactive),,,,,,,
COCc1nc2c([nH]1)c(=O)n(C)c(=O)n2CC(C)C,-0.19 h (inactive),-4% (inactive),0.9 (inactive),101% (inactive),1.1 (inactive) and 0.916 (inactive) and 0.973 (inactive),1 and 1.13 and 0.871,11000 and 5700 and 9180,10000 and 6220 and 9430,inactive,0.515 (inactive) and -0.165 (inactive),,4.02 [at 187.8 µM] (inactive),,,,,,,
CC(C)(C)c1ccc(S(=O)(=O)/C=C/C#N)cc1,-0.05 h (inactive),-4% (inactive),0.9 (inactive),114% (inactive),0.996 (inactive) and 0.965 (inactive),0.975 and 1.39,4040 and 1980,4060 and 2060,inactive,-1.5 (inactive) and -1.04 (inactive),,,,,,,-5.26,6870,0.733 (inactive)
NS(=O)(=O)C#Cc1ccccc1,,0% (inactive),1 (inactive),110% (inactive),1.19 (inactive) and 0.967 (inactive) and 1.13 (inactive),1.2 and 0.467 and 1.12,3660 and 6510 and 3430,3080 and 6730 and 3020,inactive,-1.27 (inactive) and -0.695 (inactive),,,-0.62 (inactive),-0.117,,,,,
CC(C)NC[C@H](O)COc1ccc(CC(N)=O)cc1,-0.06 h (inactive),-2% (inactive),1 (inactive),87% (inactive),1.04 (inactive) and 0.889 (inactive) and 0.97 (inactive),1.51 and 1.14 and 0.697,7050 and 9340 and 9400,6770 and 10500 and 9690,inactive,0.305 (inactive) and -0.32 (inactive),,,-0.419 (inactive),-1.01,111% (inactive),102%,,,
